mHTT CaM bind: mHTT-calmodulin interaction abrogation. 190,000 compounds, 3.6% hits. P42858. inhibition, % at 15 µM. AlphaScreen His-mHTT/GST-CaM binding, luminescence;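 note: 0% = both proteins with DMSO and 100% = one protein alone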
Target sequence (P42858 whole entry, looked up, stated change not applied): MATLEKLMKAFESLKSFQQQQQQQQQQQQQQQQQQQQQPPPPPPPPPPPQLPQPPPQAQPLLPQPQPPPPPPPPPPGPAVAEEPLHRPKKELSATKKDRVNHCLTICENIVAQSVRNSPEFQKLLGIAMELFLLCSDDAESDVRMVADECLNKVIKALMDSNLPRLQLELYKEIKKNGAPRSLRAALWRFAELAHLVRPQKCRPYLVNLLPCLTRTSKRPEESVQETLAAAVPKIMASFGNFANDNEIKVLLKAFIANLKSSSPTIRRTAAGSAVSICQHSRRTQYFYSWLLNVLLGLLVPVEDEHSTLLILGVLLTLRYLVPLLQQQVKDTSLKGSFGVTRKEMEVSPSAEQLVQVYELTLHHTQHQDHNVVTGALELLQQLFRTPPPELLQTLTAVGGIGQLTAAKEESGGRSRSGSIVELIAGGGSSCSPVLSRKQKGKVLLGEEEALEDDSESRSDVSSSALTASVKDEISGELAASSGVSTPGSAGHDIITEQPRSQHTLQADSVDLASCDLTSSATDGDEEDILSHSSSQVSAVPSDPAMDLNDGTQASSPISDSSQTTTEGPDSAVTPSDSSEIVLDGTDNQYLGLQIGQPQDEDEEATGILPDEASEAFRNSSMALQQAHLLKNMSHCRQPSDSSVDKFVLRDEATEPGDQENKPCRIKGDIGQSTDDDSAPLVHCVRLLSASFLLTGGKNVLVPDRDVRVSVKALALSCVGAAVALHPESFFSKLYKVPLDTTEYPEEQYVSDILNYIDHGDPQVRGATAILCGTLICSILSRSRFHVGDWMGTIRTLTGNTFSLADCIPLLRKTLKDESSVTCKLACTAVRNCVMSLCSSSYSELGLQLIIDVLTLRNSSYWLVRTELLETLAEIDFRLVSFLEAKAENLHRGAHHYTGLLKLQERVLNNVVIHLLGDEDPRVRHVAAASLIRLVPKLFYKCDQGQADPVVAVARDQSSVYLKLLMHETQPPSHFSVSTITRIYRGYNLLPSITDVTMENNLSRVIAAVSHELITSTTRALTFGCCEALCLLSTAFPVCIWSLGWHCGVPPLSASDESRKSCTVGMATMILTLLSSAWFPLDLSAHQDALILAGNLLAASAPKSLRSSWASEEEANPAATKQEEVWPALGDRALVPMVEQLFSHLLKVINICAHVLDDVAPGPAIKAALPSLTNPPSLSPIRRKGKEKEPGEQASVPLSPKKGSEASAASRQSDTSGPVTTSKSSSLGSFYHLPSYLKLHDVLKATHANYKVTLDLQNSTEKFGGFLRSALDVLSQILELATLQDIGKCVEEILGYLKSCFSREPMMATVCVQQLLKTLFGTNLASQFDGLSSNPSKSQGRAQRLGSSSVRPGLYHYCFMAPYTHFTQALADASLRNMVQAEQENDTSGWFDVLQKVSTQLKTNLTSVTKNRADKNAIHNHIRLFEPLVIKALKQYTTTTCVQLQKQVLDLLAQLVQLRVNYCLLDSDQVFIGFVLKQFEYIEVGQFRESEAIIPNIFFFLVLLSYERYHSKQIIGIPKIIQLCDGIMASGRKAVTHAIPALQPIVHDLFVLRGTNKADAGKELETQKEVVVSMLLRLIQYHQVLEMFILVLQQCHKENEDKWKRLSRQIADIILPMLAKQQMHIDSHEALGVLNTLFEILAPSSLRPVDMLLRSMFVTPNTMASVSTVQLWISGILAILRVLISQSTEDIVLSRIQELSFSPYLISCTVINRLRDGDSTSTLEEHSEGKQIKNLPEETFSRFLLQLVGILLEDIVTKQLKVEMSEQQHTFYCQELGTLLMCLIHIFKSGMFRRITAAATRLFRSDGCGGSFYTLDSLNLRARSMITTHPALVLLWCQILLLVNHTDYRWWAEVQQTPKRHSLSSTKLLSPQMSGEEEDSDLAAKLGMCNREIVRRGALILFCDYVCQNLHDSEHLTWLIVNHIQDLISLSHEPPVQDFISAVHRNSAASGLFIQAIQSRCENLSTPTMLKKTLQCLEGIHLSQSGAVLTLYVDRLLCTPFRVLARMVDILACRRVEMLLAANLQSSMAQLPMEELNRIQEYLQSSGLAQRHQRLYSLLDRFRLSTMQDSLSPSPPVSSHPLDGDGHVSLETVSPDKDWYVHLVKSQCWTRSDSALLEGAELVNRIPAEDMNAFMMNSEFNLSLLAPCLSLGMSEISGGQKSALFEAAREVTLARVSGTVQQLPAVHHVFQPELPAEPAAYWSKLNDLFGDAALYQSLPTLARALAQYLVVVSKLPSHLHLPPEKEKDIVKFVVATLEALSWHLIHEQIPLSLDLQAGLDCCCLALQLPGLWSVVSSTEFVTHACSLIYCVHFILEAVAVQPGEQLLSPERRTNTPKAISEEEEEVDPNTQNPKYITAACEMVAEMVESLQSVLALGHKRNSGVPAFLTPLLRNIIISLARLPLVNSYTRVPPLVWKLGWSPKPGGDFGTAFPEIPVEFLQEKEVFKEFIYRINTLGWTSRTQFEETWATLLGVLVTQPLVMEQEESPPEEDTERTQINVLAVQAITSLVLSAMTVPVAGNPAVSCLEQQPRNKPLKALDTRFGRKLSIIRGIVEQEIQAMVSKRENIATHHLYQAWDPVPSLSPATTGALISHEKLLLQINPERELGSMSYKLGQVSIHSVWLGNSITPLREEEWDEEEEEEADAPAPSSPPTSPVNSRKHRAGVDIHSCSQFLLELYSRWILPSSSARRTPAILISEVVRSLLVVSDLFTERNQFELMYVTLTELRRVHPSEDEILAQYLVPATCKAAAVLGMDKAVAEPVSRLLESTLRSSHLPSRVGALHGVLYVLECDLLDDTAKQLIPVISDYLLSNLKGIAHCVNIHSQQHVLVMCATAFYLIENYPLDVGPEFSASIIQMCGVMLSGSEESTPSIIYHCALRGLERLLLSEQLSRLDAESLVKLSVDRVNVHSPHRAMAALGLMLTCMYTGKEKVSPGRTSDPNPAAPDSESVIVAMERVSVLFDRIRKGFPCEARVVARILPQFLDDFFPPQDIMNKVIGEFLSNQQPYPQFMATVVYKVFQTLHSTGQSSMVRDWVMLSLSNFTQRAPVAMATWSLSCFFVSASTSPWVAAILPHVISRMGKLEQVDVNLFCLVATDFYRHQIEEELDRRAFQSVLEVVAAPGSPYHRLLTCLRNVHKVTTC
Pf apPOL inh: Pf-apPOL DNA polymerase inhibition | Recombinant Pf-apPOL, molecular beacon fluorescence, 1.5 h | inhibition, % at 10 µM | 210,000 compounds, 0.25% hits | AID 1794808
* = called active by the depositor; nt = not tested or not shown; + = active, no number. Sampled rows, rich in hits. Any-hit rate of the full collection: about 3.6%. Cut-off read from the data, not from the text of the source: active = inhibition above about 50%; inactive = the rest.

SMILES | mHTT CaM bind | Pf apPOL inh
CC1Oc2ccccc2C=C1C=C1SC(=S)N(CCC(=O)O)C1=O (stereo not drawn) | 53.3* | -6.7
COc1ccc(CN2CCN(C/C=C/c3ccccc3)CC2)cc1OC | 6.7 | -12.2
O=C1Nc2ccc(Br)cc2C(c2ccccc2Cl)C1N1CCCCC1 (stereo not drawn) | 80.0* | -6.8
Cc1nc2nc(SCC(=O)NCC3CCCO3)nn2c(C)c1Cc1c(F)cccc1Cl (stereo not drawn) | 70.0* | 35.0
CCCN(CCC)S(=O)(=O)c1ccc(C(=O)Nc2nc3c(OCC)cccc3s2)cc1 | 24.0 | -2.9
N#CC1=C(N)Oc2n[nH]c(C34CC5CC(CC(C5)C3)C4)c2C1c1ccc(O)cc1 (stereo not drawn) | 29.0 | 7.5
CN(CCC#N)S(=O)(=O)c1ccc2sc(=O)[nH]c2c1 | -2.8 | nt
COc1ccc(CC2CCN(S(=O)(=O)c3cc(C)ccc3C)CC2)cc1 | -53.8 | -4.2
Cc1cccc(CN2CCN(C3CCN(C(=O)Nc4ccccc4C)CC3)C2=O)c1 | 27.9 | -7.9
COc1cc2c(cc1OC)C(COc1ccc3c(C)cc(=O)oc3c1)N(C(=O)c1ccc(Cl)cc1)CC2 (stereo not drawn) | 0.0 | -0.2
O=C(C(Cc1ccccc1)N1C(=O)c2ccccc2C1=O)N1CCN(CCO)CC1 (stereo not drawn) | 5.0 | -6.9
CCn1cc2c3c(cccc31)CN(C(=O)Cc1cccc(F)c1)CC2 | 66.0* | -2.0
Cc1ccc(N2NC(=O)/C(=C\c3ccc(C)c([N+](=O)[O-])c3)C2=O)cc1Cl | 62.0* | -7.7
O=C1CN(C(=O)c2ccc(Br)cc2)C(c2ccc(F)cc2)c2cc(F)ccc2N1 (stereo not drawn) | 7.0 | -9.9
O=C(CN1CCN(C2c3ccccc3-c3ccccc32)CC1)Nc1ccc2c(c1)OCCO2 | 58.0* | -0.7
Cc1cn2c3c(=O)n(Cc4c(F)cccc4Cl)c(=O)n(C)c3nc2n1C(C)C | -3.9 | -8.2
O=S(=O)(Nc1ccc(F)cc1)c1ccccc1 | -9.6 | -10.6
Cc1ccc(C2=C/C(=C\C=C\c3ccccc3)C(=O)O2)cc1 | 25.0 | 61.9*
CCc1onc(C)c1C1CCCN1C(=O)Nc1ccccc1Br (stereo not drawn) | -1.6 | -3.0
CC(C)CC1C(=O)N(Cc2cn(CCC3OCCCO3)nn2)CCS(=O)(=O)N1Cc1ccc(-c2ccccc2)cc1 (stereo not drawn) | 53.5* | -5.8
Cc1ccc(C(=O)Nc2cccc(-c3nc4ncccc4o3)c2)c(Cl)c1 | 53.0* | -2.2
Cc1cccc(N2C(=O)NC(=O)/C(=C\c3cn(CC(=O)N4CCOCC4)c4ccccc34)C2=O)c1 | -2.0 | -5.0
COc1ccc(NC(=O)C2CC(=O)N(c3ccc(C)c(Cl)c3)C2)cc1 (stereo not drawn) | 0.6 | 0.7
Cc1cccc(C(=O)N=c2sccn2Cc2ccccc2C(=O)N2CCCC2)c1 | 14.6 | 0.0
COc1ccccc1-c1nc(C2CCN(C(=O)c3cccc(Cl)c3)CC2)no1 | 63.2* | 12.8
SMILES | mHTT CaM bind | Pf apPOL inh
CCC(=O)N1CCN(S(=O)(=O)c2ccc(C)cc2)C1c1ccccc1 (stereo not drawn) | -10.0 | -8.1
CCOC(=O)CCC(=O)N1CCC(CSC2=NCCS2)CC1 | 8.1 | -9.9
CCOc1ccc(S(=O)(=O)N=C2C=C(Nc3ccccc3)C(=O)c3ccccc32)cc1 | 90.0* | 3.1
COc1cc(Br)cc2c1OC(c1ccc3c(c1)OCO3)C([N+](=O)[O-])=C2 (stereo not drawn) | 68.0* | -3.2
COc1ccc(C)cc1-n1cnc2cc(C(=O)O)ccc21 | -6.0 | 1.7
COc1ccc(C2CC(c3ccco3)=Nc3ccccc3S2)cc1OC (stereo not drawn) | 46.0 | -2.3
O=C(c1ccc(OCC2CCCN2C(=O)c2c(F)cccc2Cl)cc1)N1CCOCC1 (stereo not drawn) | -0.5 | 8.1
CCN(C)C(=O)c1nnc(N2CCN(c3ccccc3Cl)CC2)c2ccccc12 | 31.6 | -5.0
CCOC(=O)c1c(NC(=O)c2ccc(N3C(=O)CCC3=O)cc2)sc2ccccc12 | -6.9 | -4.4
CCNC(=O)C1Cc2ccc(OC)cc2N2CCN(c3ccc(OC)cc3)CC12 (stereo not drawn) | 16.6 | -3.3
CCOCCCNC(=O)CN1C(=O)/C(=C/c2ccc(C(F)(F)F)cc2)Sc2ccccc21 | 16.0 | -25.8
COc1ccc(-c2cc(-c3ccccc3)nc(NN)n2)cc1OC | 63.0* | 0.1
Cn1nc([N+](=O)[O-])nc1Sc1nc2ccccc2n1C | -3.0 | -4.7
NC(=O)c1ccc(NC(=O)CSC2=Nc3ccccc3N=C(c3ccccn3)C2)cc1 | 3.8 | -4.6
O=C(Nc1cccc(N2CCCN(Cc3cc(F)cc(F)c3)C2=O)c1)C1CCC1 | 0.1 | -4.3
COc1ccccc1/C=C1\SC(=O)N(c2ccc(Cl)cc2)C1=O | 2.0 | -3.2
C[C@@]12CCC=C[C@H]1[C@H](c1ccc(Br)cc1F)N(Cc1ccccc1)C2=O | 89.7* | -4.3
CSc1ccc(Cl)c(C(=O)Nc2cccc(C3OCCCO3)c2)c1 | 2.0 | -5.0
Cn1ccnc1SCC(=O)N1c2ccccc2C(C)(c2ccc(Cl)cc2)CC1(C)C (stereo not drawn) | 61.0* | 4.7
CCOc1ccc(S(=O)(=O)Nc2cnc3ccccc3c2)cc1 | -3.6 | 8.0
CC1CCN(Cc2cc([N+](=O)[O-])c(O)c3ncccc23)CC1 | 100.0* | -88.8
Cc1ccccc1C1CCCN1C(=O)NC1CCCC1 (stereo not drawn) | -7.9 | -4.9
CC1=NN(c2ccccc2)C(=O)/C1=C/c1ccc(O)c(Br)c1 | 52.0* | 6.3
CCN(CCNC(=O)c1c[nH]n2c(=O)c(Cc3ccccc3F)c(C)nc12)c1ccccc1 | 79.0* | -23.3
C#CCOCC1CCN(C(=O)NCCc2ccc(OC)cc2)CC1 | 8.1 | -15.9
SMILES | mHTT CaM bind | Pf apPOL inh
CCCC(=O)N1CCC2(CC1)SCC(=O)N2c1ccc(OC)cc1 | 2.5 | -0.5
O=c1[nH]c2ccc(Cl)cc2c(-c2ccccc2)c1C1=NOC(c2ccc(F)cc2)C1 (stereo not drawn) | 100.0* | 5.4
O=C1CC(c2ccccc2Cl)CC2=C1C(c1coc3ccccc3c1=O)Nc1ccccc1N2 (stereo not drawn) | 26.0 | 10.2
O=S(=O)(NC1CCCCCC1)c1ccc2nc(-c3ccccc3)[nH]c2c1 | 8.0 | -13.2
COc1ccc(C2=NN(C(=O)CN3CCOCC3)C(c3ccc(F)cc3)C2)cc1 (stereo not drawn) | 40.4 | -3.7
CCc1cc(C2CCCN2C(=O)c2c(Cl)cnn2CC)on1 (stereo not drawn) | -7.5 | -3.2
Cc1cc(NCC(O)c2ccc([N+](=O)[O-])cc2)nc(-n2nc(C)cc2C)n1 (stereo not drawn) | 97.4* | -2.0
COc1cc(C2CC(=O)Nc3n[nH]c(-c4ccccc4)c32)cc(OC)c1OC (stereo not drawn) | 100.0* | -4.9
Cc1cc2n(n1)C(c1ccc(Cl)cc1)CC(c1ccccc1)=N2 (stereo not drawn) | -48.0 | 11.5
O=C(Nc1c(C(=O)Nc2ccccc2)cnn1-c1ccccc1)c1ccccc1 | 11.4 | 3.3
O=C(Nc1c2c(nn1-c1cccc(Cl)c1)CSC2)c1ccco1 | 67.0* | -1.2
CN(C)c1ncncc1N1CCC(C(=O)N2CCN(c3ccccn3)CC2)CC1 | 7.2 | -5.8
COc1cccc(C(=O)Nc2cccc3cccnc23)c1 | -46.0 | -1.6
CNC(=O)CN1C(=O)/C(=C/c2ccc(C(F)(F)F)cc2)Sc2ccccc21 | 19.0 | -34.9
Cc1cc(C)n(C(CC(=O)O)C(=O)O)n1 (stereo not drawn) | -3.4 | 0.4
COc1ccc(C)cc1NC(=O)N1CCn2cccc2C1Cc1ccccc1 (stereo not drawn) | 48.1 | -5.2
CCCCC(=O)NC(/C=C/c1ccccc1)c1cc([N+](=O)[O-])c2cccnc2c1O (stereo not drawn) | 14.0 | -3.2
